Experimental data: PubChem BioAssay
Values joined by “and” are separate entries in the source; they are usually repeats but may differ in a detail not shown here. Equal values may be shown once. Inconclusive results are not listed. Active and inactive are the calls of the source.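 How the source made its calls, unless noted: active means normalized viability below 100% at a tested concentration; inactive means the rest.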

Legend:
[1] = growth inhibition of DIPG glioma cells, dose response, cell-based, SU-DIPG-XIII, MIPE4.0, CellTiter-Glo, qHTS (AID 1347061; cut-off not given, nearly all actives have AC50 up to about 37 µM;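 further: cells exposed to compound for 48 hours before readout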); conditions: SU-DIPG-XIII viability, CellTiter-Glo ATP luminescence
[2] = growth inhibition of DIPG glioma cells, dose response, cell-based, JHH-DIPG-1, MIPE4.0, CellTiter-Glo, qHTS (AID 1347062; cut-off not given, nearly all actives have AC50 up to about 27 µM;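 further: cells exposed to compound for two days before readout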); conditions: JHH-DIPG-1 viability, CellTiter-Glo ATP luminescence
[3] = SU-DIPG-VI glioma cell viability, MIPE4.0 library, CellTiter-Glo luminescence, qHTS (AID 1347066; cut-off not given, nearly all actives have AC50 up to about 30 µM;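 further: cells exposed to compound for 48 hours before readout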); conditions: CellTiter-Glo ATP luminescence
[4] = sensitizers of A549 cells to miR-34 induction, primary screen, imaging, A549 dox-inducible miR-34, nuclei and caspase counts (AID 1347080;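 active means compounds whose cell count with miR-34 switched on is under 0.7 times the count with it off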); conditions: A549 miR-34 inducible, Hoechst nuclei count, 48 h
[5] = modifiers of HSF1 nuclear foci, imaging, Selleck Cancer Library (AID 1347162; in the data active means plate-normalised HSF1 focus index below about 0.46); conditions: human cells, at 10 µM; SSMD: measured here: HSF1 foci SSMD mean; cell count: measured here: cell number; plate-normalised HSF1 focus index: stronger effect = lower value
[6] = ovarian cancer cell viability with rucaparib, profiling panel, oncology-focused library, rucaparib conditional (AID 1508598); conditions: patient-derived ovarian cancer cells, CellTiter-Glo viability, 144 h, stronger effect = lower value
[7] = growth inhibition of DIPG glioma cells, dose response, cell-based, SU-DIPG-IV, MIPE4.0, CellTiter-Glo, qHTS (AID 1347063; cut-off not given, nearly all actives have AC50 up to about 30 µM;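 further: compound exposure lasted 48 hours before the viability readout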); conditions: SU-DIPG-IV viability, CellTiter-Glo ATP luminescence
[8] = survival rescue of mitochondrial mutant cells in low glucose, primary screen, MELAS cybrids, Rieske KO mouse fibroblasts, CellTiter-Glo (AID 1508586;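 active means mean z-score across replicates of 1.96 or higher in either the MELAS or the Rieske mutant cell line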;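 further: z relative to plate mean and SD of compound and empty wells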)
[9] = LFS_MB_P medulloblastoma growth inhibition, cell-based, chromothripsis tumors, cisplatin or BGB combos (AID 1671449; in the data active means inhibition above about 80%;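 further: cells exposed for 96 hours; 0% = vehicle DMSO and 100% = killing by high DMSO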); conditions: LFS_MB_P medulloblastoma cells
[10] = HDN33 neuroblastoma growth inhibition, cell-based, chromothripsis tumors, cisplatin or BGB combos (AID 1671450; in the data active means inhibition above about 80%;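 further: cells exposed to compound for four days; 0% = vehicle DMSO and 100% = cell killing by high DMSO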); conditions: HDN33 neuroblastoma cells, stronger effect = higher value
[11] = ICB984 medulloblastoma cell growth inhibition, synergistic combos for chromothripsis tumors, cisplatin or BGB combos (AID 1671451; call rule not given here;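 further: cells exposed for 96 hours before readout; 0% = vehicle DMSO and 100% = killing by high DMSO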); conditions: ICB984 medulloblastoma cells, drug combinations, stronger effect = higher value
[12] = HTB85 osteosarcoma cell growth inhibition, synergistic combos for chromothripsis tumors, BGB or cisplatin IC20 combos (AID 1671453; in the data active means inhibition above about 80%;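 further: cells exposed for 96 hours before readout; 0% = vehicle DMSO and 100% = high DMSO killing control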); conditions: HTB85 osteosarcoma cells, drug combinations, stronger effect = higher value
[13] = MDA-MB-436 breast carcinoma cell growth inhibition, synergistic combos for chromothripsis tumors, BGB or cisplatin combos (AID 1671458; call rule not given here;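 further: cells exposed for 96 hours; 0% = vehicle DMSO and 100% = killing by high DMSO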); conditions: MDA-MB-436 breast carcinoma growth inhibition, drug combinations, stronger effect = higher value
[14] = growth inhibition of BT084 medulloblastoma cells, cell-based, ICGC_MB145, cisplatin and BGB IC40 combos (AID 1671461; in the data active means inhibition above about 80%;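 further: cells exposed to drugs for 96 hours; 0% = vehicle DMSO and 100% = high DMSO full killing control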); conditions: drug combinations, stronger effect = higher value
[15] = growth inhibition of RCMB18 medulloblastoma cells, cell-based, cisplatin and BGB IC40 combos (AID 1671462; in the data active means inhibition above about 80%;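 further: cells exposed to compound for four days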); conditions: stronger effect = higher value
[16] = growth inhibition of CRL1545 osteosarcoma cells, cell-based, cisplatin and BGB IC20 combos (AID 1671464; in the data active means inhibition above about 80%;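 further: cells exposed to compound for 96 hours before readout; 0% = vehicle DMSO and 100% = high DMSO killing control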); conditions: stronger effect = higher value
[17] = stronger effect = lower value, cell number ratio, induced over uninduced
[18] = measured here: relative caspase fold change +Dox/-Dox
[19] = measured here: total cells with miR-34 induction, stronger effect = lower value
[20] = measured here: total cells without miR-34 induction
[21] = measured here: with BGB IC20 combination, at 0.5 µM
[22] = measured here: with cisplatin IC20 combination, at 0.5 µM

O=C(NOC[C@H](O)CO)c1ccc(F)c(F)c1Nc1ccc(I)cc1F
AC50 [1]: 1.05 µM (active) | AC50 [2]: 2.35 µM (active) | outcome [3]: inactive | fold change [4, 17]: 1.03 (inactive) | fold change [4, 18]: 2.04 | cell count [4, 19]: 2530 | cell count [4, 20]: 2470 | SSMD [5]: 3.29 | cell count [5]: 7460 | plate-normalised HSF1 focus index [5]: 1.21 (inactive) | viability ([6]; at 0.000305 µM, OCI-C5x cells, with rucaparib 10 µM, 100% = cells with rucaparib alone): 115% (inactive) | viability ([6]; at 0.000305 µM, OCI-C5x cells, without rucaparib): 103% (inactive) | viability ([6]; at 0.000305 µM, OCI-P5x cells, with rucaparib 20 µM, 100% = cells with rucaparib alone): 79.9% (active) | viability ([6]; at 0.000305 µM, OCI-P5x cells, without rucaparib): 86.4% (active) | viability ([6]; at 0.00122 µM, OCI-C5x cells, with rucaparib 10 µM, 100% = cells with rucaparib alone): 110% (inactive) | viability ([6]; at 0.00122 µM, OCI-C5x cells, without rucaparib): 103% (inactive) | viability ([6]; at 0.00122 µM, OCI-P5x cells, with rucaparib 20 µM, 100% = cells with rucaparib alone): 73.1% (active) | viability ([6]; at 0.00122 µM, OCI-P5x cells, without rucaparib): 80% (active) | viability ([6]; at 0.00488 µM, OCI-C5x cells, with rucaparib 10 µM, 100% = cells with rucaparib alone): 111% (inactive) | viability ([6]; at 0.00488 µM, OCI-C5x cells, without rucaparib): 101% (inactive) | viability ([6]; at 0.00488 µM, OCI-P5x cells, with rucaparib 20 µM, 100% = cells with rucaparib alone): 60% (active) | viability ([6]; at 0.00488 µM, OCI-P5x cells, without rucaparib): 73.8% (active) | viability ([6]; at 0.0195 µM, OCI-C5x cells, with rucaparib 10 µM, 100% = cells with rucaparib alone): 111% (inactive) | viability ([6]; at 0.0195 µM, OCI-C5x cells, without rucaparib): 96.8% (active) | viability ([6]; at 0.0195 µM, OCI-P5x cells, with rucaparib 20 µM, 100% = cells with rucaparib alone): 51.1% (active) | viability ([6]; at 0.0195 µM, OCI-P5x cells, without rucaparib): 67.5% (active) | viability ([6]; at 0.0781 µM, OCI-C5x cells, with rucaparib 10 µM, 100% = cells with rucaparib alone): 120% (inactive) | viability ([6]; at 0.0781 µM, OCI-C5x cells, without rucaparib): 94.3% (active) | viability ([6]; at 0.0781 µM, OCI-P5x cells, with rucaparib 20 µM, 100% = cells with rucaparib alone): 46.8% (active) | viability ([6]; at 0.0781 µM, OCI-P5x cells, without rucaparib): 62.3% (active) | viability ([6]; at 0.313 µM, OCI-C5x cells, with rucaparib 10 µM, 100% = cells with rucaparib alone): 98.2% (active) | viability ([6]; at 0.313 µM, OCI-C5x cells, without rucaparib): 86.8% (active) | viability ([6]; at 0.313 µM, OCI-P5x cells, with rucaparib 20 µM, 100% = cells with rucaparib alone): 41% (active) | viability ([6]; at 0.313 µM, OCI-P5x cells, without rucaparib): 50.2% (active) | viability ([6]; at 1.25 µM, OCI-C5x cells, with rucaparib 10 µM, 100% = cells with rucaparib alone): 66.9% (active) | viability ([6]; at 1.25 µM, OCI-C5x cells, without rucaparib): 68.4% (active) | viability ([6]; at 1.25 µM, OCI-P5x cells, with rucaparib 20 µM, 100% = cells with rucaparib alone): 40.4% (active) | viability ([6]; at 1.25 µM, OCI-P5x cells, without rucaparib): 44.1% (active) | viability ([6]; at 5 µM, OCI-C5x cells, with rucaparib 10 µM, 100% = cells with rucaparib alone): 34.4% (active) | viability ([6]; at 5 µM, OCI-C5x cells, without rucaparib): 37.4% (active) | viability ([6]; at 5 µM, OCI-P5x cells, with rucaparib 20 µM, 100% = cells with rucaparib alone): 30.5% (active) | viability ([6]; at 5 µM, OCI-P5x cells, without rucaparib): 38.4% (active)

CC(=O)O[C@@]12CO[C@@H]1C[C@H](O)[C@@]1(C)C(=O)[C@H](O)C3=C(C)[C@@H](OC(=O)C(O)[C@@H](NC(=O)OC(C)(C)C)c4ccccc4)C[C@@](O)([C@@H](OC(=O)c4ccccc4)[C@H]21)C3(C)C (stereo partly drawn)
outcome [1]: inactive | outcome [7]: inactive | outcome [3]: inactive

CNCc1ccc(-c2[nH]c3cc(F)cc4c3c2CCNC4=O)cc1
outcome [1]: inactive | outcome [7]: inactive | outcome [3]: inactive | fold change [4, 17]: 0.956 (inactive) | fold change [4, 18]: 1.62 | cell count [4, 19]: 6530 | cell count [4, 20]: 6840 | SSMD [5]: 2.12 | cell count [5]: 7610 | plate-normalised HSF1 focus index [5]: 1.13 (inactive) | z-score ([8]; MELAS cybrid survival, CellTiter-Glo 48 h, stronger effect = higher value): -0.49 (inactive) | z-score ([8]; Rieske KO mouse fibroblast survival, CellTiter-Glo 72 h): -0.266 | inhibition ([9]; at 0.5 µM, stronger effect = higher value): 11.2% (inactive) and -4.36% (inactive) | inhibition ([9]; measured here: combination with BGB IC20, at 0.005 µM): -33.6% and -11.5% | inhibition ([9]; measured here: combination with BGB IC40, at 0.005 µM): -21.8% and 22.8% | inhibition ([9]; measured here: combination with BGB IC40, at 0.05 µM): -33.3% and -12.4% | inhibition ([9]; measured here: combination with cisplatin, at 0.5 µM, stronger effect = higher value): -17.5% and -5.55% | inhibition ([9]; measured here: combination with cisplatin, at 5 µM, stronger effect = higher value): -45.3% and -35.9% | inhibition ([10]; BGB combo, at 5 µM): -25.2% and 11.9% | inhibition ([10]; at 0.5 µM): -14.8% (inactive) and 14.3% (inactive) | inhibition ([10]; cisplatin combo, at 5 µM): -4.69% and 14.3% | inhibition [10, 21]: -21.7% and 13.3% | inhibition [10, 22]: -14.7% and 11.6% | inhibition ([10]; single agent, at 5 µM): 9.94% and 30.8% | inhibition ([11]; BGB IC20 combo, at 0.005 µM): -15.3% and 7.74% | inhibition ([11]; BGB IC40 combo, at 0.005 µM): -14.9% and -10.3% | inhibition ([11]; BGB IC40 combo, at 0.05 µM): -15.6% and -2.1% | inhibition ([11]; at 0.5 µM): -18% (inactive) and -11.9% (inactive) | inhibition ([11]; cisplatin combo, at 0.05 µM): -19.7% and -5.77% | inhibition ([11]; cisplatin combo, at 0.5 µM): -11.2% and -6.08% | inhibition ([11]; cisplatin combo, at 5 µM): -48.3% and -31.5% | inhibition ([11]; measured here: 5 uM single agent, at 5 µM): 4.24% and 12.5% | inhibition ([12]; at 0.5 µM): -0.57% (inactive) and 3.23% (inactive) | inhibition ([12]; measured here: with BGB IC20, at 0.5 µM): -24.5% and -14.6% | inhibition ([12]; measured here: with BGB IC20, at 5 µM): -20.2% and -0.361% | inhibition ([12]; measured here: with cisplatin IC20, at 0.5 µM): 6.68% and 16.2% | inhibition ([12]; measured here: with cisplatin IC20, at 5 µM): -9.57% and 9.16% | inhibition ([12]; single agent, at 5 µM): -2.29% and 13.1% | inhibition ([13]; at 0.5 µM): 2.86% (inactive) and 14.9% (inactive) | inhibition ([13]; measured here: BGB combination, at 0.5 µM): -19.1% and 0.063% | inhibition ([13]; measured here: BGB combination, at 5 µM): -12.9% and -16% | inhibition ([13]; measured here: cisplatin combination, at 0.5 µM): 9.87% and 19.6% | inhibition ([13]; measured here: cisplatin combination, at 5 µM): 31.2% and 24.2% | inhibition ([14]; at 0.5 µM): -22% (inactive) and 7.71% (inactive) | inhibition ([14]; cisplatin combination, at 0.5 µM): -60.7% and -23.3% | inhibition ([14]; cisplatin combination, at 5 µM): -41.6% and -18% | inhibition ([14]; measured here: BGB IC40 combination 0.05 uM, at 0.05 µM): 24.6% and 0.2% | inhibition ([14]; single agent, at 5 µM): -4.29% and -11.5% | inhibition ([15]; at 0.5 µM): -28.5% (inactive) and -5.9% (inactive) | inhibition ([15]; cisplatin combo, at 5 µM): -30.1% and -29% | inhibition ([15]; measured here: BGB IC40 combination, at 0.05 µM): -11.1% and 4.25% | inhibition ([15]; measured here: combination with cisplatin, at 0.5 µM): -71.1% and 1.49% | inhibition ([15]; single agent, at 5 µM): -19.5% and -1.31% | inhibition ([16]; at 0.5 µM): 3.62% (inactive) and -10.7% (inactive) | inhibition [16, 21]: -15.5% and 1.35% | inhibition [16, 22]: 11.8% and -18.6% | inhibition ([16]; single agent, at 0.05 µM): 15.8% and 33% | inhibition ([16]; single agent, at 5 µM): 1.41% and -6.63%
